Experimental data taken from PubChem BioAssay (Tox21).
Results filed as inconclusive are left out. A number with no mark means an inactive call. Activity calls are given as the source filed them. Calls come from the whole dose curve.

assay: qHTS assay to identify small molecule agonists of the hypoxia (HIF-1) signaling pathway - cell viability counter screen (AID 1224844); conditions: HRE-bla ME-180 viability, CellTiter-Glo luminescence, 17 h; series mostly up to 76.8 µM; activity change, negative = cytotoxicity: at the top concentration; note: nearly all actives have a fitted effect of over 50% in size
Excerpt: National Center for Advancing Translational Sciences [NCATS]
NIH Chemical Genomics Center [NCGC]
U.S. Environmental Protection Agency [EPA]
National Institutes of Environmental Health Sciences [NIEHS]
National Toxicology Program [NTP]
U.S. Food and Drug Administration [FDA]
Hypoxia-inducible factor-1 (HIF-1) is the major hypoxia-regulated transcription factor that controls cellular responses to low oxygen concentration. HIF-1 is composed of two subunits: hypoxia responsive HIF-1-alpha and constitutively expressed HIF-1-beta, which is also known as aryl hydrocarbon receptor nuclear translocator. During hypoxic conditions, HIF-1-alpha heterodimerizes with HIF-1-beta and translocates into the nucleus where the HIF-1 complex binds to the hypoxia-response element (HRE) and activates expression of target genes such as VEGF (vascular endothelial growth factor). The HIF-1 pathway is essential to normal growth and development, and is involved in the pathophysiology of cancer, inflammation, and ischemia.
Using a beta-lactamase reporter-gene under control of the hypoxia response element, a cell-based assay [CellSensor(TM) HRE-bla ME-180 from Life Technologies, Carlsbad, CA] was used to measure hypoxia-induced signaling. Tox21 10K library compounds were measured for their ability to induce the reporter gene activity. The cytotoxicity of the Tox21 compound library against HRE-bla ME-180 cell line was tested in parallel by measuring cell viability using CellTiter-Glo assay (Promega, Madison, WI) in the same assay wells.
Tox21 Assay Protocol Summary:
HRE-bla ME-180 cells were dispensed at 2,000 cells per well in 6 uL of assay medium containing 0.5% dialyzed FBS into black wall/clear-bottom 1536-well plates using a Multidrop Combi (Thermo Scientific, Waltham, MA) dispenser. After the assay plates were incubated at 37C and 5% CO2 for 5 hrs, 23 nL of compounds dissolved in DMSO, positive controls or DMSO only was transferred to each well of the assay plate using a Pintool station (Kalypsys, San Diego, CA). The assay plates were incubated at 37C and 5% CO2 for 17 hrs. One uL of LiveBLAzerTM B/G FRET substrate (CCF4-AM) (Life Technologies) was added to each well using a Flying Reagent Dispenser (FRD, Aurora Discovery, San Diego, CA). After 2 hr incubation at room temperature, fluorescence intensity (405 nm excitation, 460 nm and 530 nm emissions) was measured using an Envision plate reader (PerkinElmer, Shelton, CT). For cytotoxicity, 4 ul/well of CellTiter-Glo reagent was added into the assay plates using an FRD. After 30 min incubation at room temperature, the luminescence intensity was measured using a ViewLux plate reader (PerkinElmer).
% is set by controls: 0 for no effect and ±100 for the full control effect; potency is the fitted concentration of half-maximal effect.

Row | SMILES | activity change, negative = cytotoxicity | Potency
1 | Nc1ccc(C(=O)O)c(O)c1 | -2.64% [at 35.3 µM] | 
2 | O=[N+]([O-])c1ccc(F)c(Cl)c1 | -19.4% | 
3 | OC1CCC(C2CCCCC2)CC1 (stereo not given) | -5.44% | 
4 | CCOC(=O)NNc1ccc(N(CC)CC(C)O)nn1 (stereo not given) | 5.59% [at 35.3 µM] | 
5 | COc1cc(C)ccc1O | -10.7% | 
6 | O=[N+]([O-])c1cccc(C(F)(F)F)c1 | 9.58% | 
7 | CC(C)(c1cc(Br)c(OCC(Br)CBr)c(Br)c1)c1cc(Br)c(OCC(Br)CBr)c(Br)c1 (stereo not given) | -23.1% [at 35.3 µM] | 
8 | Cc1ccc(N/N=c2\c(=O)cc/c(=N\Nc3ccc(S(=O)(=O)O)cc3)c2=O)c(C)c1 | -0.694% | 
9 | OC12N=C(c3ccccc3)SC1Cc1cc(Cl)ccc12 (stereo not given) | -11.3% | 
10 | O=C(Nc1ccc2c(O)c(N=Nc3ccc(N=Nc4ccc(S(=O)(=O)O)cc4)cc3)c(S(=O)(=O)O)cc2c1)c1ccccc1 | 17.4% | 
11 | c1ccsc1 | -26.1% | 
12 | O=C(c1ccc(O)c(O)c1)c1ccc(O)cc1O | 24.2% | 
13 | Cc1ccc(O)c(N)c1 |  | 39 µM (active)
14 | CN(C)Cc1cc(C(C)(C)C)c(O)c(C(C)(C)C)c1 | 1.54% | 
15 | CCC(=O)OC(=O)CC | -23.9% | 
16 | CCCCOC(=O)CO | 10.9% | 
17 | CCCCCCCCCCCCCCCC[N+](C)(C)CC | -25.6% [at 35.3 µM] | 
18 | CN(C)Cc1ccccc1O | 8.02% | 
19 | Cc1ccc(C)cc1 | 7.9% | 
20 | Cc1c(C)c([N+](=O)[O-])c(C(C)(C)C)c([N+](=O)[O-])c1C | -0.957% | 

Row | SMILES | activity change, negative = cytotoxicity | Potency
21 | CC1=Nc2ccccc2C1(C)C | 9.64% | 
22 | CCC(C)[O-].CCC(C)[O-].CCOC(=O)/C=C(/C)[O-].[Al+3] | -1.88% | 
23 | CC1(C)CC(O)CC(C)(C)N1 | -0.853% | 
24 | CCCCCCOC(=O)C(C)CC (stereo not given) | 2.3% | 
25 | C=Cc1cccc(C)c1 |  | inactive
26 | Nc1nc(-c2ccccc2)cs1 | -0.716% | 
27 | Cc1c(N)cccc1C(F)(F)F | -1.07% [at 35.3 µM] | 
28 | CC(=O)Oc1cc2c(s1)CCN(C(C(=O)C1CC1)c1ccccc1F)C2 (stereo not given) | -1.05% [at 35.3 µM] | 
29 | CC(C)=CCNc1ncnc2c1ncn2[C@@H]1O[C@H](CO)[C@@H](O)[C@H]1O |  | 8.49 µM (active)
30 | CC(C)=CCC1=C(O)c2ccccc2C(=O)C1=O | 0.798% | 
31 | COC(C)=O | 1.46% | 
32 | COc1cc(S(=O)(=O)O)c(C)cc1N=Nc1c(O)ccc2cc(S(=O)(=O)O)ccc12 | -10.7% | 
33 | CCCCN(CCCC)CC(O)c1cc(Cl)cc2c1-c1ccc(Cl)cc1/C2=C/c1ccc(Cl)cc1 (stereo not given) | -1.95% [at 35.3 µM] | 
34 | O=C(O)c1ccc2cc(C(=O)O)ccc2c1 | 4.63% | 
35 | OC/C=C/CO | 12.7% | 
36 | c1cnccn1 | -6.6% | 
37 | C=C(C)C(=O)OCCCCCCCCCC | 0.597% | 
38 | Fc1ccc(C(c2ccc(F)cc2)N2CCNCC2)cc1 | -4.42% [at 35.3 µM] | 
39 | CC(=O)CC(=O)Nc1ccc(S(=O)(=O)O)cc1 | -6.5% | 
40 | Cc1nc(-c2ccc(Cl)cc2)oc1COC(C)(C)C(=O)O | 1.03% [at 35.3 µM] | 
